The source of these data is PubChem BioAssay AID1851 (National Center for Advancing Translational Sciences (NCATS), 2009).

About 5,100 (32%) of roughly 16,000 compounds were called active. About 25% were inconclusive and are not listed. The list shows a part of the results. Values without a mark were called inactive. Calls follow the shape of the dose curve; as a rule, active = well fitted curve in the direction sought with a large enough effect; inconclusive = small, poorly fitted or top-dose-only effect, or effect the other way; inactive = no such curve, though single readings can be large or run the other way. Peptide text beside a SMILES is read from it.
% is scaled to controls: 0 for no effect and ±100 for the full control effect.

The target in the test is Cytochrome P450 3A4 (Homo sapiens) (UniProt P08684). Briefly: Cytochrome panel assay with activity outcomes. The following applies: recombinant CYP, pro-luciferin dealkylation, luminescence, p450-cyp3a4; series mostly up to 57.1 µM; activity, negative = inhibition: at the top concentration.
Cytochrome P450 3A4 (Homo sapiens), sequence (P08684 whole entry, looked up): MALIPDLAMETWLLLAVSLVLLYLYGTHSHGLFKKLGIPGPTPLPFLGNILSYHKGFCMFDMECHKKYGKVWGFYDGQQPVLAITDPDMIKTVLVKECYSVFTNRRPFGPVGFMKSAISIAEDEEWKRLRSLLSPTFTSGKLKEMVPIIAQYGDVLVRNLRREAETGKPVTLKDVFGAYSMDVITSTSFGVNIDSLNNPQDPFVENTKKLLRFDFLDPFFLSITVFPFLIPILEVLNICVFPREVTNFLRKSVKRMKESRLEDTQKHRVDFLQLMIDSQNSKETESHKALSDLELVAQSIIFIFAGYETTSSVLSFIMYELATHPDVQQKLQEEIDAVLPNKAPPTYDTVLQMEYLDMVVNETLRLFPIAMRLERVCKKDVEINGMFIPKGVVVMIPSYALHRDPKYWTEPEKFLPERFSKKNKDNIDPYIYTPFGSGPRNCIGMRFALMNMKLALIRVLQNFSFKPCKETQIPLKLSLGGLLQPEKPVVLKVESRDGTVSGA
Take `CN1CCN(C2CC(=O)N(Cc3ccc(N4CCCC4=O)cc3)C2=O)CC1` (centres undefined): the “activity, negative = inhibition” value is 3.78%. On the same count and under the same terms, with `COc1cccc(/C=c2/s/c(=C(\C#N)C(=O)N3CCOCC3)n(-c3ccccc3)c2=O)c1` the figure was 5.7%. Take `CC(C)Cn1c(SCC(=O)c2c(N)n(C)c(=O)n(C)c2=O)nc2ccccc21`: the AC50 was 2.51 µM (active).

With `CS(=O)(=O)Nc1cccc(-c2nccc(Nc3ccc(F)cc3)n2)c1`, the AC50 is 10 µM (active). As to `COc1cccc(N(CC(=O)Nc2cccc(C(C)=O)c2)S(C)(=O)=O)c1`, the AC50 is 11.2 µM (active).

Consider `c1ccc(-n2cnc3cc(NCc4cccs4)ccc32)cc1`, for which the AC50 is 7.08 µM (active). Take `c1ccc2nc(C3=NCCN3)cnc2c1`: the “activity, negative = inhibition” value was -18.6%. On the same count and under the same terms, with `C=CCNC(=S)N/N=C/c1ccc(OCc2ccccc2)cc1` the figure was -13.6%. In the case of `Cc1nn(S(=O)(=O)c2cccs2)c(C)c1Sc1ccc([N+](=O)[O-])cc1`, the concentration at half-maximal activity (AC50) was 2.82 µM (active). Take `Cc1ccc2oc(-c3cccc(NC(=S)NC(=O)/C=C/c4ccco4)c3)nc2c1`: the AC50 was 1 µM (active).

For `COc1cccc(/C=N/Nc2nc(N3CCCC3)nc(N3CCCC3)n2)c1O`, the AC50 is 10 µM (active). Still for that read-out and setting: with `CN(C)c1ccc(-c2cncnc2NCCN2CCOCC2)cc1` the figure was 3.16 µM (active); with `Cc1cc2nnc(SCC(=O)N3CCN(c4ccccc4)CC3)n2c(N)n1`, 14.1 µM (active). Consider `Cc1ccc(C2=NN(S(C)(=O)=O)C(c3cccs3)C2)cc1` (centres undefined), for which the “activity, negative = inhibition” value was -2.01% [at 2.29 µM]. `CC(=O)Nc1ccc(NC(=O)Cn2c(-c3ccc(F)cc3)cnc2SCC(=O)Nc2c(C)cccc2C)cc1`: the AC50 was 3.16 µM (active).

For `COc1ccc2[nH]cc(CCNc3cc(-c4ccoc4)ncn3)c2c1`, the AC50 is 10 µM (active). As for `CN(C)CCCO[C@H]1[C@H]([C@H](O)CO)O[C@H]2OC(C)(C)O[C@@H]21`, the “activity, negative = inhibition” value is -7.33%. Same read-out and setting: in the case of `FC(F)(F)c1cc(Sc2ccccc2)nc(-c2ccccn2)n1` it was 22.3% [at 11.4 µM]. In the case of `Cn1nc(C(F)(F)F)c(C(=O)Nc2ccc(F)cc2F)c1Sc1ccc(C(F)(F)F)cc1`, the AC50 was 12.6 µM (active). `CCCCn1c(SCC(=O)N2CCCC2)nc2c1c(=O)n(C)c(=O)n2C`: the half-maximal activity concentration (AC50) is 17.8 µM (active). Same read-out and setting: with `CCCCNC(=O)CSc1nc2ccccc2c(=O)n1CCNC(C)=O` the figure was 25.1 µM (active). As to `Cc1cccc(N2CCN(C(=O)CSCc3c(C)noc3C)CC2)c1C`, the AC50 was 3.98 µM (active).

For the compound `CCCCC1(C)NC(=O)c2c(C)sc(C(=O)OCC)c2N1` (centres undefined), the AC50 is 17.8 µM (active).

`Cc1cc(Br)cc(C)c1OCCCCN(C)C`: the “activity, negative = inhibition” value was 17%.

On to `O=C(c1ccncc1)N1CCC2(CCCN(Cc3ccncc3)C2)CC1`, for which the AC50 is 5.01 µM (active). As to `CN(CCOc1ccc(C[C@H](Nc2ccccc2C(=O)c2ccccc2)C(=O)O)cc1)c1ccccn1`, the AC50 is 10 µM (active). Take `COc1ccc(F)cc1S(=O)(=O)NC(Cc1ccccc1)C(N)=O` (centres undefined): the AC50 was 15.8 µM (active).

Take `CCOc1ccc(-n2ccnc2SCC(=O)Nc2nnc(CC)s2)cc1`: the concentration at half-maximal activity (AC50) is 14.1 µM (active). Regarding `CC(=O)N[C@@H](CC(=O)O)C(=O)N[C@@H](CCC(=O)O)C(=O)O` (Ac-Asp-Glu-OH), the AC50 entry is “inactive”. For `CCc1nnc(NC(=O)CSc2ncnc3c2cnn3-c2ccc(OC)cc2)s1`, the “activity, negative = inhibition” value was -17.8%. `COc1ccccc1NC(=O)Cn1nnc(-c2ccccc2NC(=O)c2cc3ccccc3oc2=O)n1`: the AC50 is 3.55 µM (active). `Nc1nnc(CC(=O)N/N=C/c2cccc([N+](=O)[O-])c2)s1`: the AC50 is 28.2 µM (active). For `Cc1c(NC(=O)CSc2nnnn2C)c(=O)n(-c2ccccc2)n1C`, the activity, negative = inhibition is -2.31% [at 2.29 µM]. Still for that read-out and setting: with `O[C@@H](c1cc(C(F)(F)F)nc2c(Cl)cc(Cl)cc12)[C@@H]1CCCCN1` the figure was -21% [at 11.4 µM]. For the compound `Cc1cc(N2C(=O)C(O)=C(C(=O)c3cccs3)C2c2cccc(O)c2)no1` (centres undefined), the “activity, negative = inhibition” value is -13.2%.

Consider `CCOC(=O)N/N=C\c1ccc([N+](=O)[O-])o1`, for which the activity, negative = inhibition was -11.7% [at 2.29 µM].

With `O=C(O)CCCCCCCC(=O)O`, the “activity, negative = inhibition” value is 0.705%. As to `O=C(c1cccc(F)c1)N1CCC2(CCCN(Cc3ccccc3)C2)CC1`, the “activity, negative = inhibition” value was -24.7%. On the same count and under the same terms, in the case of `CN(C)CCCc1c2ccccc2nc2ccc(Cl)cc12` it was -1.41% [at 11.4 µM]. As for `O=C(NCCCN1CCN(Cc2ccccc2)CC1)C1CCN(S(=O)(=O)N2CCCC2)CC1`, the “activity, negative = inhibition” value was -24.6%. As for `CCOC(=O)N/N=C/c1ccccc1F`, the “activity, negative = inhibition” value was -18.1%. On the same count and under the same terms, in the case of `Cc1cc(=O)[nH]c(-n2[nH]c(C)cc2=O)n1` it was -20%; in that of `CC(C)(C)c1ccc(C(=O)NCc2ccc(Cl)cc2)cc1`, -23.4%. For `CO[C@@H]1COC(=O)[C@H](COCc2ccccc2)NC(=O)C/C=C\[C@@H](C)[C@H](OC)COC(=O)[C@H](COCc2ccccc2)NC(=O)C/C=C\[C@H]1C`, the activity, negative = inhibition is -6.81% [at 11.4 µM]. With `CN1CCN(c2ccnc(-c3ccoc3)n2)CC1`, the “activity, negative = inhibition” value is -2.76%.

Take `Cc1cccc(N2CC(O)=C(c3nc4ccccc4n3C)C2=N)c1`: the “activity, negative = inhibition” value is -27.6%. Still for that read-out and setting: in the case of `COCCn1c(=S)[nH]c2cc(C(=O)NC(C)C)ccc2c1=O` it was 13.9%. Turning to `CCc1nnc(NC(=O)CSc2nc3cc4c(cc3cc2C)OCCO4)s1`, the AC50 is 14.1 µM (active).

On to `COc1ccc(O[C@H]2C=C[C@@H](c3ccccc3)O[C@H]2COC(=O)CC/C(C)=N\O[C@@H](C)c2cc(-c3c(C)cc(C)cc3C)no2)cc1`, for which the AC50 is 3.16 µM (active). Regarding `Cc1c2c(nc3ccccc13)-c1cccc(=O)n1C2`, the AC50 is 12.6 µM (active). As to `CCN1C(=O)[C@H]2[C@H]3[C@H](O)[C@H](O)C/C(=N/O[C@@H](C)c4cn([C@H]5COC[C@H]5O)nn4)[C@@H]3CC[C@@H]2C1=O`, the activity, negative = inhibition was -18.4% [at 11.4 µM].

Consider `Cc1ccc(-c2ccc(=O)n(CC(=O)NCCN(C)C)n2)cc1`, for which the “activity, negative = inhibition” value was 13%.

Regarding `OC[C@@H]1O[C@@H](n2cnc3c(NC4CCCC4)ncnc32)[C@H](O)[C@H]1O`, the “activity, negative = inhibition” value is -10%. On to `C[C@H](c1ccccc1)N1C(=O)[C@H]2[C@@H]3[C@H](O)[C@H](O)CC(=O)[C@H]3CC[C@H]2C1=O`, for which the activity, negative = inhibition is -18.1% [at 11.4 µM]. On the same count and under the same terms, in the case of `Cc1ccc(OCC(=O)NNC(=O)CCc2ccccc2)cc1` it was -11.1%; in that of `CN(C)C(N)=NCCC[C@H](N)C(=O)O`, 2.12%. Regarding `CC1CCC(=NNC(=O)Cc2ccccc2)CC1` (centres undefined), the activity, negative = inhibition is -1.06% [at 2.29 µM]. Turning to `CCCN1CCN(CCCNC(=O)Cn2nc(-c3ccc(C)cc3)ccc2=O)CC1`, the “activity, negative = inhibition” value was -25.4%. In the case of `COCCn1c(=O)c(-c2cccc(C#N)c2)nc2cnc(Oc3ccccc3)nc21`, the half-maximal activity concentration (AC50) was 25.1 µM (active). `Cc1cc(C(=O)C(=O)NC(C)C)c(C)n1-c1ccc([N+](=O)[O-])cc1`: the “activity, negative = inhibition” value is -1.9%. Take `COc1cccc(-c2cc(C(F)(F)F)n3ncc(S(=O)(=O)c4ccccc4)c3n2)c1`: the AC50 was 3.98 µM (active). On to `Cc1cccc(NC(=O)CSc2nnnn2C)n1`, for which the “activity, negative = inhibition” value is -9.12%. `c1ccc(Cc2nnc(Sc3ccccc3)c3ccccc23)cc1`: the AC50 is 12.6 µM (active). The same measure, in the same setting: in the case of `CC(C)c1ccc(C(=O)CC2(O)C(=O)N(CN3CCOCC3)c3ccccc32)cc1` (centres undefined) it was 8.91 µM (active); in that of `Cc1ccc(NC2c3ncccc3C(=O)N2Cc2ccc(F)cc2)cc1` (centres undefined), 4.47 µM (active). On to `O=C(Nc1ccccc1)N1CCC2(CCNCC2)CC1`, for which the AC50 result is “inactive”. The same measure, in the same setting: in the case of `Cc1[nH]n(-c2ccccc2)c(=O)c1CCOC(=O)c1cccc(C(F)(F)F)c1` it was 3.16 µM (active).

Take `Cc1ccc(OCCNC(=O)c2cncc(Br)c2)cc1C`: the AC50 is 7.08 µM (active). Consider `Cc1nc2cnc(Oc3ccccc3)nc2n(C)c1=O`, for which the “activity, negative = inhibition” value was -6.94%. As to `COc1ccc(-n2c(=O)c(C)nc3cncnc32)cc1`, the AC50 was 5.01 µM (active). In the case of `Cc1ccc(C(=O)C(OC(=O)CN2C(=O)c3ccccc3C2=O)c2ccccc2)cc1` (centres undefined), the AC50 was 7.94 µM (active).

Regarding `C/C(=N\N1CCN(C2c3ccccc3-c3ccccc32)CC1)c1ccncc1`, the AC50 is 1 µM (active). Regarding `O=C(NCc1ccco1)c1cc(C(=O)C2CC2)c[nH]1`, the “activity, negative = inhibition” value was 2.35%. As for `Cc1nc(N/N=C/c2ccccc2)nc(N(C)c2ccccc2)c1[N+](=O)[O-]`, the AC50 is 7.08 µM (active). With `CCOc1ccccc1/C=C(\C#N)C(N)=O`, the activity, negative = inhibition is -4.52% [at 11.4 µM]. Still for that read-out and setting: with `O=C1[C@H]2[C@H]3[C@H](O)[C@H](O)C/C(=N/OCc4ccccc4)[C@@H]3CC[C@@H]2C(=O)N1C[C@@H]1CCCO1` the figure was -20.3% [at 11.4 µM].

Take `O=c1c(-c2ccc(Cl)cc2)nc2cnc(N3CCNCC3)nc2n1Cc1cccs1`: the AC50 is 5.01 µM (active). The same measure, in the same setting: in the case of `CCn1c(SCC(=O)NC2CCCCC2)nc2c(c1=O)SC(C)C2` (centres undefined) it was 15.8 µM (active).

In the case of `COc1cnc(SCc2ccc(Cl)cc2)nc1Cl`, the “activity, negative = inhibition” value was 6.01%. Take `CN(C)N1C(N)=C(C#N)C(c2cccnc2)C2=C1CC(C)(C)CC2=O` (centres undefined): the AC50 is 2.24 µM (active).

Regarding `CN(C)c1ccc(-c2nccc(NCc3cccs3)n2)cc1`, the AC50 was 12.6 µM (active). Take `O=C(Cn1cnc([N+](=O)[O-])c1)NCc1ccc(F)cc1`: the “activity, negative = inhibition” value is 7.55%. On to `COc1cccc(-c2csc(N3CCN(C(=S)Nc4ccccc4)CC3)n2)c1`, for which the AC50 was 8.91 µM (active). For `Cc1[nH]c(=O)c(C(=O)/C=C/c2ccccc2F)c2c1CCCC2`, the AC50 was 11.2 µM (active). For the compound `COc1ccc(COC2OC[C@]3(C)[C@H]4C5=C(CN3C(=O)OC(C)(C)C)[C@H](C)C(CO)C(CO)C5CC[C@@H]24)cc1` (some centres undefined), the AC50 was 7.94 µM (active). With `COC(=O)C1=C(C)C(c2ccc(OC)cc2)NC(=S)N1` (centres undefined), the activity, negative = inhibition is -11.5% [at 2.29 µM].

In the case of `CCc1nc(SCC(=O)c2ccc(Cl)s2)c2oc3ccccc3c2n1`, the AC50 was 7.94 µM (active). For the compound `Cc1noc(C)c1-c1cc(N(C)Cc2ccco2)ncn1`, the “activity, negative = inhibition” value was -29.1%. Regarding `Cc1noc(C)c1-c1ccc2ncnc(N(C)C)c2c1`, the “activity, negative = inhibition” value was -29.5%. With `CCON=C1C(C)(C)C(C)(C)C(C)(C)C1(C)C`, the activity, negative = inhibition is -9.31% [at 11.4 µM]. Still for that read-out and setting: in the case of `Cc1ccc(C)c(/C(=N\N=C(N)N)C2CC2)c1` it was -27% [at 11.4 µM]; in that of `O=S(=O)(O)c1cc(O)c2c(N=Cc3ccccc3O)cc(S(=O)(=O)O)cc2c1`, 0.658% [at 11.4 µM]. With `COC(=O)c1ccc(NC(=S)NC2CCCCC2)cc1`, the “activity, negative = inhibition” value is -15.8%.

With `COc1ccccc1CCn1c(=O)c(-c2ccc(F)c(F)c2)nc2cncnc21`, the AC50 was 3.16 µM (active). `c1ccc2c(NC3CCNCC3)nc(-c3ccoc3)nc2c1`: the “activity, negative = inhibition” value is -5.63%. On to `Cc1cc(C(F)F)n2ncc(C(=O)NCc3ccccc3C(F)(F)F)c2n1`, for which the “activity, negative = inhibition” value is 8.24%. Same read-out and setting: with `CCOc1ccc(-n2c(SCC(=O)Nc3ccc4c(c3)OCCO4)nc3c(c2=O)SCC3)cc1` the figure was -11.1%; with `COc1ccc(C2/C(=C(/O)c3ccccc3)C(=O)C(=O)N2c2ccccn2)c(OC)c1` (centres undefined), 1.16% [at 2.29 µM]. `Clc1ccccc1-c1nc(N2CCNCC2)c2ccccc2n1`: the AC50 was 25.1 µM (active).
